Hits are enriched below; roughly 4.3% of the tested compounds scored in any of these assays.
HGIII-sPLA2 inh: human group III sPLA2 inhibitors, primary screen, biochemical, QFRET, BODIPY PC-A2 liposome substrate. Group 3 secretory phospholipase A2 (Homo sapiens), Q9NZ20. hit rate 0.56% among 370,000. AID 743126, 2013. inhibition, % at 12.2 µM. QFRET BODIPY PC-A2 liposome hydrolysis, fluorescence;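 active = inhibition above mean plus 3 SD of compounds lying within the high and low control bounds, cut at about 19% in these data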;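 note: 0% = median of test compound wells and 100% = no enzyme DMSO wells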
Target sequence (Q9NZ20 whole entry, looked up): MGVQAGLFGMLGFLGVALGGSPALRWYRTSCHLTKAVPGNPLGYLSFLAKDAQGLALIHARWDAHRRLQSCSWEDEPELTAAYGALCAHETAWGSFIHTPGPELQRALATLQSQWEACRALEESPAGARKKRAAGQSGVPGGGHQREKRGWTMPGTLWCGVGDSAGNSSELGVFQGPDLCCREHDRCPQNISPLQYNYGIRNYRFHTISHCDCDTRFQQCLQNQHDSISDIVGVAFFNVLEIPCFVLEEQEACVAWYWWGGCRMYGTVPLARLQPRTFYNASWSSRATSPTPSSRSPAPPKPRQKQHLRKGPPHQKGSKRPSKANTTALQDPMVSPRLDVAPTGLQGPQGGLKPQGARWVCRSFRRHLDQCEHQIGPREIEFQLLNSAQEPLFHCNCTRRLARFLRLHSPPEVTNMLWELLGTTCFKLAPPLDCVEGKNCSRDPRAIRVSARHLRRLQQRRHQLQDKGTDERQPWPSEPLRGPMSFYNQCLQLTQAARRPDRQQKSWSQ
FAS TE block: FAS thioesterase domain inhibitors, primary screen, biochemical, fluorescence intensity, uHTS. AID 602261, 2012. hit rate 0.67% among 360,000. inhibition, % at 15 µM. recombinant FAS-TE, OMFH fluorogenic substrate, fluorescence endpoint;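 active = compounds whose normalised, plate-corrected inhibition of enzyme fluorescence in the single-dose primary screen is 50% or more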;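 note: 0% = DMSO with enzyme and 100% = substrate without enzyme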
ADAM17 inh: ADAM17 inhibitors, primary screen, biochemical, QFRET; Disintegrin and metalloproteinase domain-containing protein 17 (Homo sapiens), P78536; recombinant ADAM17, EDANS/DABCYL FRET peptide cleavage; inhibition, % at 6.95 µM; hit rate 0.83% among 370,000;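 active = inhibition above the mean of compounds lying between control limits plus 3 SD, set per campaign, cut at about 8.5% in these data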;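 note: 0% = DMSO-only wells as the low control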
ADAM10 inh: human ADAM10 inhibitors, primary screen, biochemical, QFRET, HTS; Disintegrin and metalloproteinase domain-containing protein 10 (Homo sapiens), O14672; recombinant ADAM10, EDANS/DABCYL FRET peptide cleavage, 3 h; inhibition, % at 7 µM; hit rate 0.62% among 370,000; AID 720582, 2013;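 active = inhibition above a per-campaign cutoff equal to the mean of compounds falling between control-based bounds plus 3 SD, cut at about 20% in these data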;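 note: 0% = DMSO wells while the 100% control is not disclosed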
NR3A LBD binder: binders of NR3A ligand-binding domain, primary screen, biophysical, differential scanning fluorimetry, uHTS; Tm shift relative to glycine control, % at 25 µM; Glutamate receptor ionotropic, NMDA 3A (GRIN3A) ligand-binding domain; NR3A LBD differential scanning fluorimetry, Tm shift; 0% = protein alone, 100% = glycine-bound protein; hit rate 2.5% among 340,000;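 active = melting temperature shift of at least 10% of the positive control shift, at one fixed dose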
An asterisk follows results filed as active; x = no result shown.

SMILES | HGIII-sPLA2 inh | FAS TE block | ADAM17 inh | ADAM10 inh | NR3A LBD binder
CCCC[C@H]1C2CC(OC(=O)Nc3ccc(C)cc3)C(C2)[C@H]2CCCCN21 (some centres not stated) | 10 | x | 0 | -1 | x
COC(=O)[C@H](C)NC(=O)[C@H](CC(C)C)NC(=O)OC(C)(C)C | 1 | x | -2 | 0 | x
N#CCn1cc(/C=N/NC(=O)c2cc3c(ccc4ccccc43)o2)c2ccccc21 | -4 | 4 | -52 | -101 | 25*
Cc1cccc(NC(=O)c2cc(-c3cc(C)ccc3O)n[nH]2)c1 | -5 | -8 | 3 | -1 | 30*
O=C(O)c1cccc2c1-c1ccc(Cl)cc1C2=O | -8 | -3 | -5 | -2 | 14*
O=C(Cn1c(-c2ccccc2)noc1=O)NCc1ccccc1 | -3 | -5 | 8 | 8 | 13*
Cn1c(=O)c(=O)n(C)c2cc(S(=O)(=O)N3CCN(c4ccccc4Cl)CC3)ccc21 | 5 | x | 6 | 5 | x
COc1ccc(C=NNC(=O)c2cc(-c3ccc(C)c(C)c3)n[nH]2)cc1OCc1ccccc1 | -7 | x | -6 | -7 | x
CN(c1cccc(NC(=O)Nc2cccc(Cl)c2)c1)S(C)(=O)=O | -48 | 6 | 0 | -4 | -4
NC(=O)CSc1nccn1Cc1ccccc1 | 1 | -3 | -1 | -5 | -1
COc1ccc(-c2nc(N=Nc3ccc(O)cc3)n[nH]2)cc1 | -21 | -4 | 7 | 13 | 13*
Cc1ccc(Nc2nc(N)c([N+](=O)[O-])c(NCc3ccco3)n2)cc1 | -11 | 12 | 3 | 9 | -3
COc1ccc(CCNC(=O)CSc2nn(-c3ccccc3)c(=S)s2)cc1OC | 1 | -2 | 0 | 3 | 19*
O=C(N/N=C/c1ccc(OC(F)F)cc1)c1ccc(CSc2nc3ccccc3[nH]2)cc1 | -12 | 15 | 6 | 10 | 26*
Cc1ccc(-c2nn(-c3ccccc3)cc2/C=N/O)cc1 | -7 | 0 | -1 | 16 | -9
CC(C)C[C@@H]1COc2cc(N3CCCC3)ccc2S(=O)(=O)N1C | 0 | x | 1 | 5 | x
Cn1c(=O)c2c(ncn2CC(=O)N2CCN(c3ccc([N+](=O)[O-])cc3)CC2)n(C)c1=O | -5 | 1 | 2 | -1 | 18*
COC(=O)c1cc2oc(C)cc2n1CC(=O)N(C)c1ccccc1 | -15 | -4 | -2 | 1 | 11*
CCc1cc2cc(C)c(C)cc2nc1SCC(=O)NNC(=O)c1ccco1 | -6 | -11 | 3 | 19 | 13*
CSCCC(NC(=O)c1cc(C)oc1C)C(=O)O (configuration not stated) | 1 | -3 | -6 | -5 | 1
C[C@H]1[C@H](NC(=O)c2ccc(Cl)c(Cl)c2)CC[C@@]23CCCN2C(=O)CCC[C@@H]13 | -1 | x | -6 | -2 | x
CCN(CC)S(=O)(=O)c1ccc(Oc2ccccc2)cc1 | 1 | 18 | 2 | 6 | 13*
O=C1N=c2ccccc2=C1c1sc(Nc2cccc(O)c2)nc1O | -22 | 3 | 7 | 10 | 25*
COc1ccc(S(=O)(=O)NCCS(=O)(=O)N2CCN(c3ccccc3)CC2)cc1 | 0 | 1 | -5 | -9 | 19*
CC(C)(C)C(=O)CN1CCN(S(=O)(=O)c2ccc(F)cc2)CC1 | 3 | -9 | -6 | -1 | 12*
SMILES | HGIII-sPLA2 inh | FAS TE block | ADAM17 inh | ADAM10 inh | NR3A LBD binder
Fc1cc(F)c(C2SCCN2C(=S)Nc2cccc(C(F)(F)F)c2)c(F)c1 (configuration not stated) | 1 | 41 | 0 | 12 | 16*
Cc1ccc(-c2cc(C(=O)Nc3cccnc3)[nH]n2)c(O)c1C | -21 | -8 | 0 | 7 | 28*
CC(C)C[C@H](NC(=O)c1nc[nH]c1C(=O)NCc1ccc(CNC(=O)OC(C)(C)C)cc1)C(=O)OCc1ccccc1 | 5 | 12 | -1 | -4 | -11
CCCC(O)(CCC)C(=O)NN1CCCCC1 | x | -8 | x | x | 27*
Cc1ccc(NC(=O)CSc2nnc(NC(=O)C3CC3)s2)cc1 | 3 | -7 | -3 | -2 | 2
C=C(C)CNC(=S)NNC(=O)CCn1c2cc(Cl)ccc2c2ccc(Cl)cc21 | 11 | 8 | 5 | 2 | 16*
Cc1nc2ccccc2nc1N/N=C/c1ccc(O)cc1 | 0 | -4 | -5 | -23 | 11*
COCC(=O)N[C@H]1C[C@@H]2O[C@@H](CO)CC[C@@H]2O[C@@H]1CCc1ccc(-c2ccccc2)cc1 | -7 | x | -4 | -4 | x
Cc1cccc(-c2cccc3c4c([nH]c23)[C@@H]2C[C@H](N(C)C(=O)OCc3ccccc3)[C@H]([C@H](C)O)CN2CC4)c1 | -7 | x | -14 | -60 | x
Cc1[nH]nc2c1C(c1ccc(-c3ccc(Cl)cc3)o1)C(C#N)=C(N)O2 (configuration not stated) | -10 | -8 | 2 | 7 | 14*
O=C(Nc1nc(-c2ccc(S(=O)(=O)N3CCCC3)cc2)cs1)c1cccs1 | 6 | 52* | 3 | 5 | 1
C[C@H]1C2CC(OC(=O)NCc3ccc(Cl)cc3)C(C2)[C@H]2CCCCN21 (some centres not stated) | 1 | x | -5 | -10 | x
CCCCNc1nc2c(-c3ccccc3)nnn2c2ccccc12 | -1 | -4 | -4 | 5 | 0
C[C@@H]1CCN(C2CC2)S(=O)(=O)c2ccc(N3CC[C@@H](N(C)C)C3)cc2O1 | -1 | x | -5 | -1 | x
Nc1nc(N)nc(-c2ccc(Oc3ccccc3)cc2)n1 | 9 | -2 | 0 | -9 | 0
O=C(c1cc(-c2cccs2)on1)N1CCN(c2ccc(F)cc2)CC1 | -1 | 19 | -2 | 4 | 13*
COCCOc1ccc(C(F)(F)F)cc1NC(=O)COC(=O)C12CC3CC(CC(O)(C3)C1)C2 | -21 | 3 | 2 | 8 | 26*
O=S1(=O)N[C@H](Cc2ccccc2)COc2cc(N3CCOCC3)ccc21 | 3 | x | -2 | -13 | x
O=C(Cn1cc(COc2ccc3ccc(=O)oc3c2)nn1)c1ccc(O)cc1 | -32 | -10 | -25 | -129 | 46*
Cc1ccc(-c2ccnc(-c3ccc(O)cc3)n2)cc1 | -33 | 0 | 3 | 17 | -11
CN(CCc1ccccn1)C1CC(=O)N(c2ccc(Cl)cc2)C1=O (configuration not stated) | 1 | -6 | 6 | 9 | 14*
C=CCNC(=O)N1CCC(c2nc3ccc(Cl)cc3[nH]2)CC1 | 4 | x | 3 | 4 | x
Cc1onc(-c2ccccc2Cl)c1C(=O)OCC(=O)c1ccc2c(c1)OCCO2 | -1 | 24 | 6 | 9 | 12*
